# Results taken from the supplement of paper PMC9694430.
# Experiments:
# Assay in all cases: thermal shift delta Tm vs DMSO control; higher = stronger stabilization (binding)
# Conditions in all cases: 12.5 µM; protein concentration 2 µM
# [1] = test system: LOC_OS02G45750-cb003
# Summary of the method: (§1)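 Compounds dissolved in DMSO were added to purified rice kinase domain constructs, which had been expressed in E. coli, for differential scanning fluorimetry. Each well held 19.5 μl of 2 μM kinase in 100 mM potassium phosphate pH 7.5, 150 mM NaCl, 10% glycerol and 5 × SYPRO Orange. Fluorescence was followed from 25°C to 95°C at a rate of 0.05°C/s. Shifts in Boltzmann-fitted melting temperature are triplicate means relative to DMSO-only protein.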
# [2] = test system: LOC_OS02G54510-cb004
# Summary of the method: as §1
# [3] = test system: LOC_OS03G04050-cb001
# Summary of the method: as §1
# [4] = test system: LOC_OS03G12390-cb001
# Summary of the method: as §1
# [5] = test system: LOC_OS03G27990-cb004
# Summary of the method: as §1
# [6] = test system: LOC_OS03G50450-cb001
# Summary of the method: as §1
# [7] = test system: LOC_OS03G50810-cb003
# Summary of the method: as §1
# [8] = test system: LOC_OS04G35114-cb001
# Summary of the method: as §1
# [9] = test system: T1, LOC_OS04G38480-cb003
# T1 sequence (whole entry): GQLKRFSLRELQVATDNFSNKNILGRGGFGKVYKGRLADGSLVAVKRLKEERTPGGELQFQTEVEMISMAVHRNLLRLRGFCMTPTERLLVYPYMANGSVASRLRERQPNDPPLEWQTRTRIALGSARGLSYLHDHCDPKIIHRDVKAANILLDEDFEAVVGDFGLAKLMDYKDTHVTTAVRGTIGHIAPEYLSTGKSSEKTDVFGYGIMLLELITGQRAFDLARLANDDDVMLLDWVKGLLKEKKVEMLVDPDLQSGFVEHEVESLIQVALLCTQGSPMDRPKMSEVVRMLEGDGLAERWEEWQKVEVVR
# Summary of the method: as §1
# [10] = test system: T2, LOC_OS04G41100-cb001
# T2 sequence (whole entry): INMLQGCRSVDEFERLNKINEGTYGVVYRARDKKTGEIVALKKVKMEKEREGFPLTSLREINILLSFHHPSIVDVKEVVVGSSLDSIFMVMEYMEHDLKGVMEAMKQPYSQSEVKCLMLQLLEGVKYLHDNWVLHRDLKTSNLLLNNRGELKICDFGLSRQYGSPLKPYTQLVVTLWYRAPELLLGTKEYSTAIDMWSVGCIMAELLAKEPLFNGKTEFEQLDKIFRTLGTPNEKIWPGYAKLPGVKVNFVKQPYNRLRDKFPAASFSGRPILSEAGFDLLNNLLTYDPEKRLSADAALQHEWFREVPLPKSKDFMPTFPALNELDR
# Summary of the method: as §1
# [11] = test system: LOC_OS04G57630-cb004
# Summary of the method: as §1
# [12] = test system: LOC_OS05G07850-cb002
# Summary of the method: as §1
# [13] = test system: LOC_OS05G16824-cb004
# Summary of the method: as §1
# [14] = test system: LOC_OS05G28520-cb001
# Summary of the method: as §1
# [15] = test system: LOC_OS05G30820-cb001
# Summary of the method: as §1
# [16] = test system: LOC_OS05G43570-cb004
# Summary of the method: as §1
# [17] = test system: LOC_OS06G16330-cb003
# Summary of the method: as §1
# [18] = test system: T3, LOC_OS06G22820-cb001
# T3 sequence (whole entry): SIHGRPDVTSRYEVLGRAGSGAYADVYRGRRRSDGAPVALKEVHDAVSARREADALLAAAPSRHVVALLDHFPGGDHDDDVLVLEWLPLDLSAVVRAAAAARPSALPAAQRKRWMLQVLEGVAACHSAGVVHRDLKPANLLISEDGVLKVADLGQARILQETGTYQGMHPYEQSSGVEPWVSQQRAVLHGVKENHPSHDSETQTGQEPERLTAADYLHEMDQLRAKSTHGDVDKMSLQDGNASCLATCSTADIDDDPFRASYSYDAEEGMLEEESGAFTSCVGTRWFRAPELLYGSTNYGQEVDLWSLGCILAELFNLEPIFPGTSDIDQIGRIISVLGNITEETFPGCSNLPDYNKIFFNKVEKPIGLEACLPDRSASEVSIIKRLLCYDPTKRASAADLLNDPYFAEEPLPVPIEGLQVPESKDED
# Summary of the method: as §1
# [19] = test system: LOC_OS07G06570-cb004
# Summary of the method: as §1
# [20] = test system: LOC_OS07G07230-cb001
# Summary of the method: as §1
# LOC_OS06G16330-cb003, sequence (as listed by the source): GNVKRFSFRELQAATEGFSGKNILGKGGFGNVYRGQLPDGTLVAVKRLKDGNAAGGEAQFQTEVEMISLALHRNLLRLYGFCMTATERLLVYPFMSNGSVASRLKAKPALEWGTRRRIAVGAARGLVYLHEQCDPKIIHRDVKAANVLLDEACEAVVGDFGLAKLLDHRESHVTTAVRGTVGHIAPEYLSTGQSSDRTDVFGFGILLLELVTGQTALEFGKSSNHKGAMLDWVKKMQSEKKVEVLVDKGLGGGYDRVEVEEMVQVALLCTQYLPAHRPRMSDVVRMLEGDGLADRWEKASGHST
SMILES,thermal shift delta Tm [1] [°C],thermal shift delta Tm [2] [°C],thermal shift delta Tm [3] [°C],thermal shift delta Tm [4] [°C],thermal shift delta Tm [5] [°C],thermal shift delta Tm [6] [°C],thermal shift delta Tm [7] [°C],thermal shift delta Tm [8] [°C],thermal shift delta Tm [9] [°C],thermal shift delta Tm [10] [°C],thermal shift delta Tm [11] [°C],thermal shift delta Tm [12] [°C],thermal shift delta Tm [13] [°C],thermal shift delta Tm [14] [°C],thermal shift delta Tm [15] [°C],thermal shift delta Tm [16] [°C],thermal shift delta Tm [17] [°C],thermal shift delta Tm [18] [°C],thermal shift delta Tm [19] [°C],thermal shift delta Tm [20] [°C]
CCS(=O)(=O)N1CCN(c2ccc(Nc3ncc(C(N)=O)c(NC4CC4)n3)cc2)CC1,8.46,4.48,0.19,6.9,5.89,5.37,4.92,6.29,2.13,2.54,1.82,9.2,11.7,0.7,3.56,2.04,5.15,0.57,1.36,1.17
CN(C)CCCn1cc(C2=C(c3c[nH]c4ccccc34)C(=O)NC2=O)c2ccccc21,0.99,0.36,0.65,0.12,0.5,1.02,0.83,1.37,-0.32,0.65,0.12,3.88,1.25,0.24,0.37,0.07,0.14,0.44,0.94,0.81
CC(C)(C)c1nc(-c2cccc(NS(=O)(=O)c3c(F)cccc3F)c2F)c(-c2ccnc(N)n2)s1,2.7,2.41,0.43,0.52,0.49,1.42,1.63,2.09,2.46,2.47,1.63,9.38,8.29,0.83,3.66,0.62,3.39,0.62,0.8,0.6
CC#CC(=O)Nc1ccc2ncnc(Nc3cccc(Br)c3)c2c1,-0.66,0.79,0.48,0.54,0.39,-0.04,1.24,3.68,1.41,0.03,1.19,9.9,-2.35,0.85,0.66,0.95,3.13,0.56,1.04,0.05
CCc1cccc(CC)c1NC(=O)N1Cc2[nH]nc(NC(=O)c3ccc(N4CCN(C)CC4)cc3)c2C1,2.47,0.46,0.29,4.75,0.09,0.27,2.53,4.67,0.61,0.62,0.89,5.74,1.16,0.11,0.78,0.47,2.93,1.47,1.26,0.12
C[C@@H](Oc1cc(-n2cnc3ccc(CN4CCN(C)CC4)cc32)sc1C(N)=O)c1ccccc1C(F)(F)F,0.36,-0.15,0.2,-0.35,-0.09,-0.03,0.55,2.11,0.27,0.39,1.23,2.4,-4.79,-0.16,0.61,0.21,2.19,0.97,1.02,0.47
O=c1cc(N2CCOCC2)oc2c1ccc1ccccc12,0.57,0.45,0.58,1.07,0.27,0.43,0.29,0.64,2.01,0.31,0.45,0.96,1.86,0.42,0.43,0.67,-3.55,0.23,0.63,0.36
